Measurements published in ChEMBL document CHEMBL1157539, “Thousands of chemical starting points for antimalarial lead identification” (Nature, 2010).

What was measured:
Format in all cases: functional
Plasmodium falciparum [1] = assay: GSK_TCMDC: Inhibition of Plasmodium falciparum 3D7 in whole red blood cells, using parasite LDH activity as an index of growth. Test compounds present at 2uM
Plasmodium falciparum [2] = assay: GSK_TCMDC: Inhibition of Plasmodium falciparum Dd2 in whole red blood cells, using parasite LDH activity as an index of growth. Test compounds present at 2uM
HepG2 = assay: GSK_TCMDC: Percent inhibition of human HepG2 cell line. Test compounds present at 10uM.

| SMILES | Inhibition (Plasmodium falciparum [1]) [%] | Inhibition (Plasmodium falciparum [2]) [%] | Inhibition (HepG2) [%] |
| --- | --- | --- | --- |
| Cc1ccc(NS(=O)(=O)c2cccs2)cc1-c1cccc(C(=O)Nc2ccc(F)cc2)c1 | 99 | 100 | 38 |
| CC(=O)c1ccccc1C(=O)N1CCOc2ccc(C(O)C(c3ccccc3)c3ccccc3)cc2C1 (centres undefined) | 96 | 98 | 10 |
| COc1ccccc1CCNc1nc(C)cc(N[C@@H](Cc2ccccc2)C(=O)NCc2cccc(F)c2)n1.O=C(O)C(F)(F)F | 99 | 86 | 31 |
| Cc1[nH]c(C)c(-c2ccc(-c3ccc4c(c3)OCO4)nc2)c(=O)c1Br | 96 | 96 | 0 |
| CCN1CCN(Cc2ccc(-c3ccc(NS(=O)(=O)c4cccc5cccnc45)cc3)cc2)CC1.O=C(O)C(F)(F)F | 90 | 42 | 29 |
| O=C(Nc1ccc(-c2nc3ccccc3[nH]2)cc1)c1ccc(Cl)s1 | 99 | 34 | 16 |
| O=C(c1ccc(OCCn2ccnc2)cc1)N1CCC(c2ccc(Br)cc2)C1 (centres undefined) | 100 | 99 | 49 |
| CN1CCN(c2ccnc3ccc(NC(=O)Nc4ccc5ccccc5c4)cc23)CC1.Cl | 100 | 99 | 2 |
| CCCCNC(=O)[C@H](CC1CCCCC1)NC(=O)c1ccc(O)c(-c2cccc(C(F)(F)F)c2)c1 | 98 | 86 | 0 |
| COc1ccc2nc3cc(Cl)ccc3c(NCc3ccccc3)c2c1.Cl | 100 | 50 | 8 |
| CC(=O)Nc1ccc(C(=O)Nc2cccc(-c3cccc(-c4nc5cccc(C)c5[nH]4)c3)c2)cn1 | 100 | 100 | 16 |
| CC1CCc2sc(-c3nnc(SC(C)C(=O)NC4CC4)o3)cc2C1 (centres undefined) | 83 | 69 | 5 |
| Cl.NC1CCN(CCc2ccc(NS(=O)(=O)c3ccc(-c4ccccc4)cc3)cc2)CC1 | 100 | 19 | 17 |
| Cn1c(NCc2cc(F)cc3c2OCOC3)nc2cc(Nc3ccnc(Nc4cccc(CS(C)(=O)=O)c4)n3)ccc21 | 100 | 100 | 0 |
| CN1CCN(c2ccnc3ccc(NC(=O)Nc4cccc5c(-c6ccncc6)cccc45)cc23)CC1 | 100 | 100 | 7 |
| CC(C)NC(C)(C)CN(Cc1ccc(-c2ccc(C(F)(F)F)cc2)cc1)C(=O)Cn1c(CCc2cccc(F)c2F)nc(=O)c2ccccc21 | 94 | 68 | 44 |
| Br.CC1(C)NC(N)=NC(=N)N1OCCCc1c(Cl)cccc1Cl | 95 | 97 | 71 |
| O=C(NC1CCCCC1)N(Cc1cccc(-c2ccc(CNCCc3ccccc3)cc2)c1)C1CCN(Cc2ccccc2)CC1.O=C(O)C(F)(F)F | 93 | 93 | 61 |
| COc1ccc(NC(=O)NC2CCN(CCCOc3ccnc4cc(Cl)ccc34)C2)cc1OC (centres undefined) | 90 | 16 | 6 |
| O=C(Nc1ccc2c(c1)CCC2)c1cnc(N2CCN(c3ccncc3)CC2)c(Cl)c1.O=C(O)C(F)(F)F | 100 | 48 | 33 |
| Cc1cccc(Nc2nc(N[C@@H]3CCCNC3)nc3cc[nH]c(=O)c23)c1.O=C(O)C(F)(F)F | 99 | 98 | 55 |
| CCNc1cc(C)nc(Nc2ccccc2)n1 | 92 | 8 | 16 |
| Cl.Nc1nc(Nc2cccc(O)c2)nc2ccccc12 | 96 | 79 | 25 |
| CCCCN1CCN(c2cc(NS(=O)(=O)c3cccc(C(=O)Nc4ccc(C(F)(F)F)cc4)c3)ccc2OC)CC1.O=C(O)C(F)(F)F | 99 | 7 | 6 |
| CNS(=O)(=O)c1ccc(NC(=O)c2cc(-c3cccnc3)nc3ccc(Br)cc23)cc1 | 100 | 55 | 9 |
| Cc1cccc2nc(-c3ccc(-c4cccc(CNCCCN5CCCC5=O)c4)cc3)[nH]c12.O=C(O)C(F)(F)F | 96 | 3 | 6 |
| CC(=O)Nc1ccc(S(=O)(=O)Nc2c(C)cc(Cc3cnc(N)nc3N)cc2C)cc1 | 94 | 0 | 6 |
| Cc1cc(N(C)C)nc(Nc2ccc(NC(=O)c3c(F)cccc3F)cc2)n1 | 94 | 45 | 50 |
